# PubChem BioAssay (EPA / NIEHS)
# Where “and” joins values, the source holds several entries; their conditions need not be identical. Equal values may be shown once. A structure can be active in one record and inactive in another. Calls of active or inactive are those of the source. Rule for the calls: active = hit-call score of the fitted dose curve at least 0.9, where 1 is the maximum; inactive = score below 0.9.
# Columns and labels:
# [1] = read-out: Intercellular Adhesion Molecule 1 (ICAM1), ICAM1 (gene 3383); test: BSK_BF4T_ICAM1: BioMAP Diversity Plus: BF4T Assay for Intercellular Adhesion Molecule 1 (ICAM1) Biomarker Activity (AID 2284260); details: primary human bronchial epithelial cells with fibroblasts
# Method in brief: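 ICAM-1 levels measured by ELISA after 24 h chemical treatment of bronchial epithelial cell/dermal fibroblast co-cultures, read against DMSO baseline. Overt cytotoxicity checked in parallel cultures by sulforhodamine B staining.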
# [2] = read-out: Interleukin-8 (IL8), CXCL8 (gene 3576); test: BSK_MyoF_IL8: BioMAP Diversity Plus: MyoF Assay for Interleukin-8 (IL8) Biomarker Activity (AID 2284261); details: primary human lung fibroblasts
# Method in brief: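 IL-8 levels were measured by ELISA in human lung fibroblasts harvested 24 h after compound addition. Responses were analysed as gain of signal over the DMSO baseline.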
# [3] = read-out: Interleukin-8 (IL8), CXCL8 (gene 3576); test: BSK_BF4T_IL8: BioMAP Diversity Plus: BF4T Assay for Interleukin-8 (IL8) Biomarker Activity (AID 2284263); details: primary human bronchial epithelial cells with fibroblasts
# Method in brief: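 Human bronchial epithelial cells with dermal fibroblasts co-culture; IL-8 measured by ELISA 24 hours after dosing, fitted vs DMSO. Cytotoxicity tracked in parallel cultures by SRB total-protein staining.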
# [4] = read-out: Interleukin-1 alpha (IL1a), IL1A (gene 3552); test: BSK_BF4T_IL1a: BioMAP Diversity Plus: BF4T Assay for Interleukin-1 alpha (IL1a) Biomarker Activity (AID 2284264); details: primary human bronchial epithelial cells with fibroblasts
# Method in brief: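 ELISA read-out of IL-1α from bronchial epithelial cell/dermal fibroblast co-cultures 24 h after compound addition. Increases scored against DMSO negative control. Cytotoxicity monitored by sulforhodamine B staining of parallel cultures.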
# Decorin, DCN (gene 1634) = test: BSK_MyoF_Decorin: BioMAP Diversity Plus: MyoF Assay for Decorin Biomarker Activity (AID 2284265); details: primary human lung fibroblasts
# Method in brief: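 Compound is added to lung fibroblast cultures; cells incubate 24 h; decorin is then measured by ELISA; the response is analysed upward against DMSO controls.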
# [5] = BSK_MyoF_SRB: Viability Assessment in the BioMAP Diversity Plus: MyoF Assay (AID 2284267); details: primary human lung fibroblasts;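 note: total protein by SRB absorbance in parallel cultures as cytotoxicity measure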
# Method in brief: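 Cytotoxicity read-out: after 10% TCA fixation, parallel human lung fibroblast cultures were stained with 0.1% SRB at 24 h post-dosing and read at 560 nm; DMSO served as baseline.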
# [6] = read-out: Matrix Metallopeptidase 1 (MMP1), MMP1 (gene 4312); test: BSK_MyoF_MMP1: BioMAP Diversity Plus: MyoF Assay for Matrix Metallopeptidase 1 (MMP1) Biomarker Activity (AID 2284268); details: primary human lung fibroblasts
# Method in brief: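 Lung fibroblast cultures were dosed with test chemicals and, after 24 h, MMP1 levels were measured by ELISA; responses were referenced to DMSO and analysed for increases.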
# [7] = read-out: Matrix Metallopeptidase 3 (MMP3), MMP3 (gene 4314); test: BSK_BF4T_MMP3: BioMAP Diversity Plus: BF4T Assay for Matrix Metallopeptidase 3 (MMP3) Biomarker Activity (AID 2284271); details: primary human bronchial epithelial cells with fibroblasts
# Method in brief: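 MMP-3 level read by ELISA after 24 h chemical exposure of bronchial epithelial cell/dermal fibroblast co-cultures, fitted upward relative to DMSO. Parallel cultures stained with 0.1% SRB after TCA fixation gauge overt cytotoxicity.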
# [8] = read-out: Plasminogen Activator Inhibitor-1 (PAI1), SERPINE1 (gene 5054); test: BSK_BF4T_PAI1: BioMAP Diversity Plus: BF4T Assay for Plasminogen Activator Inhibitor-1 (PAI1) Biomarker Activity (AID 2284273); details: primary human bronchial epithelial cells with fibroblasts
# Method in brief: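 PAI-1 levels quantified by ELISA 24 h post-dosing in bronchial epithelial cell plus dermal fibroblast cultures. Signal gain referenced to DMSO baseline. Sulforhodamine B total-protein staining of parallel wells checked cytotoxicity.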
# [9] = BSK_BF4T_SRB: Viability Assessment in the BioMAP Diversity Plus: BF4T Assay (AID 2284274); details: primary human bronchial epithelial cells with fibroblasts
# Method in brief: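 Cytotoxicity measured as total protein: cells fixed with 10% TCA, stained with 0.1% SRB, read at 560 nm. Bronchial epithelial/dermal fibroblast co-culture, 24 h after dosing, with positive-direction fitting relative to DMSO.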
compound,measurement,setting,value
O=C(CC(=O)C(F)(F)C(F)(F)C(F)(F)F)c1cccs1,AC50,[1],20 µM (active) and 18.8 µM (active)
same,outcome,[2],inactive
same,AC50,[3],52.8 µM (active) and 55.1 µM (active)
same,AC50,[4],43 µM (active) and 45 µM (active)
same,outcome,"Decorin, DCN (gene 1634)",inactive
same,outcome,[5],inactive
same,outcome,[6],inactive
same,AC50,[7],37.6 µM (active) and 25.2 µM (active)
same,AC50,[8],16.9 µM (active) and 15.5 µM (active)
same,AC50,[9],23.9 µM (active) and 26.7 µM (active)
Cc1ccc(C(=O)c2ccccc2)cc1,outcome,[2],inactive
same,outcome,"Decorin, DCN (gene 1634)",inactive
same,outcome,[5],inactive
same,AC50,[6],38.7 µM (active)
OCC(F)(F)C(F)(F)C(F)(F)C(F)(F)C(F)(F)C(F)(F)C(F)(F)C(F)(F)C(F)(F)C(F)(F)C(F)(F)F,outcome,[1],inactive
same,outcome,[2],inactive
same,outcome,[3],inactive
same,outcome,[4],inactive
same,outcome,"Decorin, DCN (gene 1634)",inactive
same,outcome,[5],inactive
same,outcome,[6],inactive
same,outcome,[7],inactive
same,outcome,[8],inactive
same,outcome,[9],inactive
CN(Cc1cnc2nc(N)nc(N)c2n1)c1ccc(C(=O)N[C@@H](CCC(=O)O)C(=O)O)cc1,outcome,[1],inactive
same,outcome,[2],inactive
same,AC50,[3],2.65 µM (active)
same,outcome,[3],inactive
same,outcome,[4],inactive
same,outcome,"Decorin, DCN (gene 1634)",inactive
same,outcome,[5],inactive
same,outcome,[6],inactive
same,outcome,[7],inactive
same,outcome,[8],inactive
same,outcome,[9],inactive
C=COC(=O)C(C)(C)CCCCCC,outcome,[2],inactive
same,AC50,"Decorin, DCN (gene 1634)",31.7 µM (active)
same,AC50,[5],30.9 µM (active)
same,outcome,[6],inactive
COc1cccc(O)c1,outcome,[2],inactive
same,outcome,"Decorin, DCN (gene 1634)",inactive
same,outcome,[5],inactive
same,outcome,[6],inactive
CCCCCCCCCCCCCCCCCC[N+](C)(C)Cc1ccccc1,AC50,[2],5.06 µM (active)
same,AC50,"Decorin, DCN (gene 1634)",10 µM (active)
same,AC50,[5],2.65 µM (active)
same,outcome,[6],inactive
O=C1OC2(c3ccccc31)c1cc(I)c(O)c(I)c1Oc1c2cc(I)c(O)c1I,AC50,[2],3.37 µM (active)
same,AC50,"Decorin, DCN (gene 1634)",2.56 µM (active)
same,outcome,[5],inactive
same,AC50,[6],0.605 µM (active)
O=C1c2ccc(O)c(O)c2C(=O)c2c(O)ccc(O)c21,outcome,[2],inactive
same,outcome,"Decorin, DCN (gene 1634)",inactive
same,outcome,[5],inactive
same,outcome,[6],inactive
O=S(=O)(O)C(F)(F)C(F)(F)C(F)(F)C(F)(F)C(F)(F)C(F)(F)C(F)(F)C(F)(F)C(F)(F)C(F)(F)F,outcome,[1],inactive
same,outcome,[2],inactive
same,AC50,[3],2.65 µM (active) and 6.99 µM (active)
same,outcome,[4],inactive
same,outcome,"Decorin, DCN (gene 1634)",inactive
same,outcome,[5],inactive
same,outcome,[6],inactive
same,outcome,[7],inactive
same,outcome,[8],inactive
same,outcome,[9],inactive
C=CC(C)(CCC=C(C)C)OC(C)=O (stereo unspecified),outcome,[2],inactive
same,outcome,"Decorin, DCN (gene 1634)",inactive
same,outcome,[5],inactive
same,outcome,[6],inactive
O=C(NCc1ncc(C(F)(F)F)cc1Cl)c1c(Cl)cccc1Cl,outcome,[2],inactive
same,outcome,"Decorin, DCN (gene 1634)",inactive
same,outcome,[5],inactive
same,outcome,[6],inactive
C=CC(=O)OCCC(F)(F)C(F)(F)C(F)(F)C(F)(F)C(F)(F)C(F)(F)C(F)(F)C(F)(F)F,outcome,[1],inactive
same,outcome,[2],inactive
same,outcome,[3],inactive
same,outcome,[4],inactive
same,outcome,"Decorin, DCN (gene 1634)",inactive
same,outcome,[5],inactive
same,outcome,[6],inactive
same,outcome,[7],inactive
same,outcome,[8],inactive
same,outcome,[9],inactive
CC(C)(C)c1ccc(O)c(O)c1,outcome,[2],inactive
same,outcome,"Decorin, DCN (gene 1634)",inactive
same,AC50,[5],33.5 µM (active)
same,outcome,[6],inactive
C[C@]12CC[C@@H]3c4ccc(O)cc4CC[C@H]3[C@@H]1C[C@@H](O)[C@@H]2O,outcome,[2],inactive
same,outcome,"Decorin, DCN (gene 1634)",inactive
same,outcome,[5],inactive
same,outcome,[6],inactive
COCN(COC)c1nc(N(COC)COC)nc(N(COC)COC)n1,outcome,[2],inactive
same,outcome,"Decorin, DCN (gene 1634)",inactive
same,outcome,[5],inactive
same,outcome,[6],inactive
CC1=NN(c2ccccc2)C(=O)C1,outcome,[2],inactive
same,outcome,"Decorin, DCN (gene 1634)",inactive
same,outcome,[5],inactive
same,outcome,[6],inactive
OCCN1CN(CCO)CN(CCO)C1,outcome,[2],inactive
same,outcome,"Decorin, DCN (gene 1634)",inactive
same,outcome,[5],inactive
same,outcome,[6],inactive
Cc1ccc(N=Nc2c(O)ccc3ccccc23)c(C)c1,outcome,[2],inactive
same,outcome,"Decorin, DCN (gene 1634)",inactive
same,outcome,[5],inactive
same,outcome,[6],inactive
CCCCC(CC)C(=O)OCCOCCOCCOCCOC(=O)C(CC)CCCC (stereo unspecified),outcome,[2],inactive
same,outcome,"Decorin, DCN (gene 1634)",inactive
same,outcome,[5],inactive
same,outcome,[6],inactive
